For 27 compounds, growth results are on record in PubChem BioAssay (NCI).

Among the test systems are T-47D breast; BT-549 breast; MDA-MB-435 melanoma; SW-620 colon; MCF7 breast; HCT-116 colon; HCC-2998 colon; KM12 colon.
What all share (assay): NCI-60 one-dose screen, 48 h (100 = growth as untreated, 0 = no growth, -100 = all killed)
Conditions in all cases: 10 µM unless noted

SMILES strings stand for the structures. The panel holds about 83,000 compounds, 20% with a hit somewhere; the sample as a whole holds those more often.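 A percent growth of 40 corresponds to 60% growth inhibition; 0 means no net growth; -100 means all cells died. Active threshold: below 10.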 Unmarked numbers belong to inactive results. Activity calls are given as the source filed them.

On to `COc1ccc(-c2conc2-n2nc(-c3ccccc3)nc2-c2ccccc2)cc1`, for which the growth with T-47D breast was 102%; in the assay on BT-549 breast it was 104%; with MDA-MB-435 melanoma, 105%; in the assay with SW-620 colon, 104%; in the assay with MCF7 breast, 89.1%; with HCT-116 colon, 97.2%. For the same compound, the growth was 105% in the assay on HCC-2998 colon and 110% in the assay on KM12 colon.
On to `N=C(N)c1ccc(NCCNc2ccc(C(=N)N)cc2)cc1`, for which the growth with T-47D breast is 137%; in the assay on BT-549 breast, 133%; in the assay with MDA-MB-435 melanoma it was 105%; in the assay with SW-620 colon, 106%; in the assay on MCF7 breast, 101%; with HCT-116 colon it was 114%. Also, the growth with HCC-2998 colon is 119%; in the assay with KM12 colon, 105%.
As to `CCN(CCC#N)c1ccccc1`, the growth is 101% in the assay on T-47D breast; 110% in the assay on BT-549 breast; 109% with MDA-MB-435 melanoma; 101% in the assay with SW-620 colon; 105% in the assay on MCF7 breast; 105% in the assay on HCT-116 colon. Also, the results for the growth in the assay on HCC-2998 colon and with KM12 colon were 109% and 114%, respectively.
For the compound `CCCCc1nc(Cl)c(C2CC(c3ccc(S(N)(=O)=O)cc3)=NN2c2cc(Cl)cc(Cl)c2)[nH]1` (stereo unspecified), the growth is 42.5% in the assay with T-47D breast; 60.3% with BT-549 breast; 35.7% with MDA-MB-435 melanoma; 58% in the assay with SW-620 colon; 6.51% (active) with MCF7 breast; 14.7% in the assay on HCT-116 colon. Besides, the results for the growth in the assay with HCC-2998 colon and in the assay with KM12 colon were 29.4% and 32.1%, respectively.
As for `Cc1cccc2nc3ccccc3c(Nc3ccc(NS(C)(=O)=O)cc3)c12`, the growth with T-47D breast is 37.1%; in the assay on BT-549 breast, 81.7%; in the assay on MDA-MB-435 melanoma, 78.6%; with SW-620 colon, 34.2%; in the assay on MCF7 breast it was 24.8%; in the assay on HCT-116 colon, 31.8%. Further, the growth in the assay on HCC-2998 colon is 75.5%; in the assay on KM12 colon, 55.5%.
Consider `Cc1cc2nc(CN)[nH]c2cc1C`, for which the growth was 94.4% in the assay with T-47D breast; 101% in the assay on BT-549 breast; 109% with MDA-MB-435 melanoma; 108% with SW-620 colon; 96.7% in the assay on MCF7 breast; 104% in the assay on HCT-116 colon. The growth with HCC-2998 colon was 106%; in the assay on KM12 colon, 103%.
Turning to `CCCCCCCCCCCCCCCC1=NCCN1`, the growth in the assay with T-47D breast was -15.4% (active); with BT-549 breast it was 98%; in the assay with MDA-MB-435 melanoma it was 0.615% (active); with SW-620 colon it was 7.4% (active); with MCF7 breast, 32%; in the assay on HCT-116 colon, 34.6%. Moreover, the growth in the assay on HCC-2998 colon is 73.8%; with KM12 colon it was 64.1%.
On to `Clc1cc(Cl)cc(-c2cnc3nonc3n2)c1`, for which the growth in the assay on T-47D breast was 59.8%; in the assay with BT-549 breast it was 95.6%; in the assay on MDA-MB-435 melanoma, 103%; in the assay with SW-620 colon it was 63.9%; in the assay with MCF7 breast, 69.5%; with HCT-116 colon it was 72.9%. The results for the growth with HCC-2998 colon and in the assay on KM12 colon were 97.5% and 90%, respectively.
With `CCOC(=O)c1cnc(SCC)nc1SC#N`, the growth in the assay with T-47D breast was 80.8%; in the assay with BT-549 breast, 115%; with MDA-MB-435 melanoma, 77.5%; in the assay on SW-620 colon it was 60%; in the assay with MCF7 breast, 87.7%; in the assay with HCT-116 colon, 64.2%. The growth with HCC-2998 colon is 108%; in the assay with KM12 colon it was 101%.
As to `S=C(S)Oc1cccc2cccnc12`, the growth was 107% in the assay with T-47D breast; 98.4% in the assay with BT-549 breast; 104% in the assay on MDA-MB-435 melanoma; 105% in the assay with SW-620 colon; 95.8% with MCF7 breast; 95.9% with HCT-116 colon. The growth in the assay with HCC-2998 colon is 113%; with KM12 colon, 109%.
For `C[C@H](NC(=O)c1snnc1C1CC1)c1c(F)cccc1Cl`, the growth in the assay on T-47D breast is 258%; with BT-549 breast, 139%; with MDA-MB-435 melanoma it was 106%; in the assay with SW-620 colon, 106%; with MCF7 breast, 98.7%; with HCT-116 colon, 122%. Further, the growth in the assay on HCC-2998 colon is 95.7%; with KM12 colon, 114%.
As to `COc1cc(CN(CCC(O)N2CCCC2=O)Cc2ccc3c(c2)OCO3)cc(OC)c1OC` (stereo unspecified), the growth is 96% with T-47D breast; 101% in the assay on BT-549 breast; 103% in the assay on MDA-MB-435 melanoma; 108% in the assay on SW-620 colon; 96.8% in the assay with MCF7 breast; 92.4% in the assay with HCT-116 colon. Moreover, the results for the growth in the assay with HCC-2998 colon and with KM12 colon were 113% and 105%, respectively.
Consider `COc1ccc(-c2nc(SCCC(C)C)nc(Nc3ccc(C(=O)O)cc3)c2C#N)cc1`, for which the growth in the assay on T-47D breast was 71.7%; with BT-549 breast, 82.6%; with MDA-MB-435 melanoma, 99.3%; with SW-620 colon, 101%; in the assay on MCF7 breast, 80.5%; in the assay with HCT-116 colon, 84.4%. Also, the results for the growth with HCC-2998 colon and with KM12 colon were 104% and 86.3%, respectively.
For `CCN(CC)CCCCCCCCNc1c2ccc(Cl)cc2nc2ccc(OC)cc12`, the growth was -37.9% (active) in the assay on T-47D breast; -82.6% (active) with BT-549 breast; -81.9% (active) in the assay with MDA-MB-435 melanoma; -31.9% (active) in the assay with SW-620 colon; -75.1% (active) in the assay on MCF7 breast; -63.8% (active) with HCT-116 colon. The growth in the assay with HCC-2998 colon is -89.1% (active); with KM12 colon it was -49.5% (active).
As for `CCCC(CCC)(C(N)=O)C(=O)O`, the growth with T-47D breast was 111%; in the assay on BT-549 breast, 98.7%; in the assay on MDA-MB-435 melanoma it was 102%; with SW-620 colon, 103%; with MCF7 breast, 109%; in the assay on HCT-116 colon, 102%. For the same compound, the growth in the assay on HCC-2998 colon is 100%; in the assay with KM12 colon, 106%.
As for `O=C(Nc1cccc(-n2ccc3c(NC(=O)c4ccccc4)nccc32)c1)c1ccc(Cl)c(Cl)c1`, the growth in the assay on T-47D breast is -55.4% (active); with BT-549 breast it was -75.7% (active); in the assay on MDA-MB-435 melanoma, -78.1% (active); in the assay with SW-620 colon, -80.3% (active); in the assay on MCF7 breast, -83.6% (active); in the assay with HCT-116 colon, -97.6% (active). In addition, the growth with HCC-2998 colon was -90.9% (active); in the assay on KM12 colon it was -75.2% (active).
With `CCCCCCCCCCCCCC1=NC(C)(C)CN1C(C)C`, the growth in the assay on T-47D breast was -22.3% (active); in the assay with BT-549 breast, 22.8%; with MDA-MB-435 melanoma, -57.3% (active); with SW-620 colon it was -67.2% (active); with MCF7 breast it was -41.3% (active); in the assay on HCT-116 colon, -72.6% (active). In addition, the values for the growth in the assay with HCC-2998 colon and with KM12 colon were -90.6% (active) and -75.5% (active), respectively.
As to `c1coc(CNc2c3ccccc3nc3ccccc23)c1`, the growth was 69.3% with T-47D breast; 97.4% in the assay on BT-549 breast; 87.6% in the assay with MDA-MB-435 melanoma; 42.3% in the assay on SW-620 colon; 21.3% in the assay with MCF7 breast; 24.1% in the assay on HCT-116 colon. For the same compound, the growth is 68.9% in the assay on HCC-2998 colon and 85.5% in the assay on KM12 colon.
Turning to `C[N+](C)(C)CC(=O)N/N=C\c1ccco1`, the growth is 97.7% in the assay with T-47D breast; 104% in the assay with BT-549 breast; 107% in the assay on MDA-MB-435 melanoma; 98.9% in the assay with SW-620 colon; 88.6% with MCF7 breast; 101% with HCT-116 colon. Further, the growth in the assay on HCC-2998 colon is 110%; in the assay with KM12 colon it was 96.8%.
As to `OC(COCc1ccccc1)COCc1ccccc1`, the growth in the assay with T-47D breast is 101%; in the assay with BT-549 breast it was 98.6%; in the assay with MDA-MB-435 melanoma, 112%; in the assay on SW-620 colon, 110%; with MCF7 breast it was 92.6%; in the assay with HCT-116 colon it was 99%. Further, the values for the growth with HCC-2998 colon and in the assay on KM12 colon were 97.9% and 105%, respectively.
Consider `Clc1ccc(-c2nc(-c3cccs3)no2)cc1`, for which the growth in the assay with T-47D breast was 56.9%; in the assay on BT-549 breast it was 102%; in the assay on MDA-MB-435 melanoma, 107%; with SW-620 colon, 91%; in the assay with MCF7 breast, 33.7%; with HCT-116 colon it was 97.8%. The growth in the assay on HCC-2998 colon is 102%; in the assay with KM12 colon, 103%.
Consider `C=CC(=O)N1CN(C(=O)C=C)CN(C(=O)C=C)C1`, for which the growth with T-47D breast is 33.6%; in the assay with BT-549 breast, 76.3%; with MDA-MB-435 melanoma it was 81.2%; with SW-620 colon it was 15.3%; in the assay on MCF7 breast it was 39.6%; in the assay on HCT-116 colon it was 13.7%. In addition, the values for the growth in the assay on HCC-2998 colon and in the assay with KM12 colon were 101% and 85.8%, respectively.
With `CCCCCCCCN=C(NCCCCCCCC)SCc1cccc2ccccc12`, the growth in the assay with T-47D breast was -97.5% (active); in the assay on BT-549 breast it was -74.8% (active); in the assay with MDA-MB-435 melanoma, -95.6% (active); in the assay on SW-620 colon, -91.6% (active); in the assay with MCF7 breast, -88.9% (active); in the assay with HCT-116 colon it was -83.3% (active). Also, the growth in the assay on HCC-2998 colon was -96.4% (active); in the assay with KM12 colon, -94.1% (active).
In the case of `COc1ccc(-c2cc(-c3cn(-c4cccc(Cl)c4)nc3-c3ccc(OC)cc3)[nH]c(=S)n2)cc1`, the growth is 72.1% with T-47D breast; 103% in the assay on BT-549 breast; 63.5% in the assay with MDA-MB-435 melanoma; 66.6% in the assay on SW-620 colon; 86.1% with MCF7 breast; 69.7% in the assay on HCT-116 colon. Moreover, the growth with HCC-2998 colon was 55.2%; in the assay on KM12 colon, 86.7%.
As to `COc1ccccc1CNCCCN1C(=O)c2ccc3c4c(ccc(c24)C1=O)C(=O)N(CCCNCCCN)C3=O`, the growth in the assay on T-47D breast was -21.6% (active); in the assay on BT-549 breast, 55%; in the assay with MDA-MB-435 melanoma, -69.4% (active); with SW-620 colon, -7.85% (active); in the assay with MCF7 breast, -42.7% (active); in the assay on HCT-116 colon it was -1.03% (active). Further, the growth was -5.58% (active) with HCC-2998 colon and 1.76% (active) in the assay with KM12 colon.
On to `CC(=O)Cc1ccccn1`, for which the growth in the assay on T-47D breast is 108%; in the assay with BT-549 breast, 97.8%; in the assay with MDA-MB-435 melanoma, 102%; with SW-620 colon, 108%; in the assay on MCF7 breast it was 97.8%; with HCT-116 colon, 107%. In addition, the results for the growth in the assay with HCC-2998 colon and in the assay with KM12 colon were 111% and 105%, respectively.
On to `COc1cc2ncnc(Nc3ccc(S(=O)(=O)Nc4nccs4)cc3)c2cc1OCCCN1CCOCC1`, for which the growth with T-47D breast was 106%; in the assay on BT-549 breast, 119%; in the assay with MDA-MB-435 melanoma, 101%; in the assay on SW-620 colon it was 103%; in the assay on MCF7 breast, 105%; in the assay with HCT-116 colon, 100%. Besides, the values for the growth with HCC-2998 colon and in the assay on KM12 colon were 104% and 101%, respectively.
